# DT40 TDP1 CPT – growth inhibition of DT40 Tdp1-/-;hTDP1 cells with camptothecin (screen for TDP1 inhibitors) | chicken DT40 Tdp1-/-;hTDP1 cells + 20 nM CPT, ATP luminescence, 48 h | Potency, µM (titrated, usually from 46.2 µM), for inactives: top-dose activity change, negative = growth inhibition, actives largely listed as inhibitors | actives 12% (n = 420,000); further: potency means the concentration at half of the fitted maximal effect; nearly all actives have a fitted effect of over 55% in size
#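 Cell growth measured by CellTiter-Glo luminescence after a minimum 48 h, 37 C compound exposure with 20 nM CPT in Tdp1-knockout DT40 cells stably expressing hTDP1, seeded 400/well; qHTS titration format.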
# IL1B secr inh – inhibitors of inflammasome signaling (IL-1 beta secretion). THP-1 LPS/ATP IL-1B secretion, AlphaLISA, 16 h; hits give low values. activity change, % at 57.5 µM. actives 4.7% (n = 360,000). AID 743279; in the data active means activity change below about -50%; inconclusive means mostly about -30% to -49%
#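 THP-1 cells pretreated 1 hr with compounds (up to 57.5 uM final), then stimulated with LPS (250 ng/mL final) plus ATP (1.25 mM final); secreted IL-1B measured by AlphaLISA after 16 hr, decreased signal indicating inhibition.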
# HT1080-NT tox – kills 2HG-producing HT-1080-NT fibrosarcoma cells | HT-1080-NT fibrosarcoma viability, CellTiter-Glo ATP luminescence, 48 h | Potency, µM (top dose mostly 46.1 µM), without a hit: at the highest dose activity, negative = less viability, usual class: cytotoxic | actives 1.6% (n = 360,000);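 further: NT is the 2HG producing partner of a matched IDH1 knockdown line; potency means the concentration at half of the fitted maximal effect; 0% = DMSO-treated cells and -100% = media-only wells without cells; nearly all actives have a fitted effect of over 55% in size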
#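 Viability of the 2HG-overproducing fibrosarcoma line after 48 hours of compound exposure at 37 degrees C was determined by luminescence with CellTiter-Glo, and concentration-effect curves were then fitted and categorized.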
# HT1080 IDH1KD tx – kills HT-1080 cells with IDH1 knockdown. actives 2% (n = 360,000). Potency, µM (highest dose often 46.1 µM), without a hit: top-dose activity, negative = toxicity, usual class: cytotoxic. HT-1080 IDH1 knockdown viability, ATP luminescence, 48 h;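 further: potency means the concentration at half of the fitted maximal effect; 0% = DMSO wells and -100% = cell-free medium wells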
#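 After a 2 h attachment period, IDH1KD HT-1080 cells took pin-transferred compound for 48 h at 37 °C; ATP-based luminescence after 10 min room-temperature reagent incubation reported viability.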
# TDP1 cell noCPT – qHTS for Inhibitors of human tyrosyl-DNA phosphodiesterase 1 (TDP1): qHTS in cells in absence of CPT. DT40 Tdp1-/- hTDP1 cells, no CPT, ATP luminescence, 48 h. actives 15% (n = 420,000). AID 686978, 2013. Potency, µM (titrated, usually from 46.2 µM), without a hit: top-dose activity change, negative = growth inhibition, usual class: inhibitors; further: potency means the concentration at half of the fitted maximal effect; nearly all actives have a fitted effect of over 55% in size
#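 Readout: luminescence from CellTiter-Glo after 30 min in the dark at RT. Cells: DT40 Tdp1-/- with stable hTDP1, 400/well. Exposure: compounds alone, ≥48 hr, 37 °C.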
# * marks the source's active call; other numbers are inactive results; u = inconclusive; x = not tested or not shown; [ ] = dose if it differs, or a comment. In the library only some 19% were active in any assay of this set; here they are far more common. Unless noted, the call rests on the fitted dose curve; in most records, active means well fitted curve in the direction sought with a large enough effect; inconclusive means small, poorly fitted or top-dose-only effect, or another doubt; inactive means no such curve, though single readings can be large; an effect the other way counts as inactive or inconclusive. Unless noted, on the % scale 0 is the no-effect control and ±100 the full control effect.
SMILES,DT40 TDP1 CPT,IL1B secr inh,HT1080-NT tox,HT1080 IDH1KD tx,TDP1 cell noCPT
O=C1CC(Sc2ccc(Cl)cc2)C(=O)N1c1ccc2c(c1)OCCO2 (stereo not drawn),2.91µM*,x,-18.7%,-16.9%,14.6µM*
Nc1cc(C(=O)O)ccc1N1CCCCCC1,1.9%,0.0,9.0%,4.7%,-1.1%
COc1ccccc1CN(C)CC(=O)c1c(C)[nH]c2ccccc12,17.8µM*,x,x,x,17.8µM*
COc1ccc(-c2c(C)nn3c(C(F)(F)F)cc(-c4ccc(Br)cc4)nc23)cc1,2.2%,x,x,x,-1.7%
COc1ccc(O)c(/C=N/NC(=O)CN2CCS(=O)(=O)CC2)c1,u,68.2,-4.0%,u,-56.0%
Cc1ccccc1-c1noc(-c2ccccc2OCC(=O)Nc2ccccc2[N+](=O)[O-])n1,-20.8%,x,x,x,-9.5%
CCC(=O)Nc1nonc1-c1nc2ccccc2n1CC(C)C,23.1µM*,-19.9,5.9%,5.2%,23.1µM*
COc1ccc(CCNC(=O)c2ccc3c(c2)N(Cc2c(F)cccc2Cl)C(=O)CS3)cc1OC,8.2µM*,x,x,x,9.2µM*
CCOc1cc(-c2nc(-c3ccccc3)c(-c3cc([N+](=O)[O-])ccc3C)[nH]2)ccc1O,u,-14.4,-24.4%,-26.9%,23.1µM*
CCNC(=S)N1CCc2cc(OC)c(OC)cc2C1COc1ccccc1OC (stereo not drawn),-14.1%,-18.7,-0.1%,-5.7%,-7.7%
O=C(NC1CCCCC1)C(c1ccccc1)N(C(=O)Cc1ccsc1)c1ccccc1 (stereo not drawn),-15.7%,9.5,8.7%,5.5%[9.24 µM],1.1%
Cc1ccc(S(=O)(=O)NCCC(=O)NCC(c2cccs2)N2CCOCC2)cc1 (stereo not drawn),u,-5.5,-1.7%,-2.4%,-5.6%
CCc1cc2c(COC(=O)c3cc(S(=O)(=O)N4CCOCC4)ccc3F)cc(=O)oc2cc1O,18.4µM*,-77.3*,u,-22.0%,u
CCNC(=O)c1c(NC(=O)c2cc(-c3cc(C)cc(C)c3O)n[nH]2)sc2c1CCCC2,u,-1.0,-0.9%,8.1%,5.8µM*
O=S(=O)(CCN(CCS(=O)(=O)C(F)(F)F)CC1CCCO1)C(F)(F)F (stereo not drawn),2.31µM*,-5.7,8.4%,-0.6%,2.31µM*
Cc1cc(C)c(NC(=O)C(=O)NCC(c2cccnc2)N2CCN(Cc3ccccc3)CC2)c(C)c1 (stereo not drawn),11.6µM*,x,x,x,5.8µM*
CCOC(=O)CCC(=O)NNC(=O)COc1ccc(C(C)C)cc1Br,-4.2%,0.2,0.1%,5.2%,u
O=C(C[n+]1ccccc1Br)c1ccc(O)c(O)c1,11.5%,x,x,x,-6.2%
COc1cccc(OCC(O)CNC(C)c2ccccc2)c1 (stereo not drawn),u,-25.2,-21.4%,u,u
CCOC(=O)N1CCN(C(=O)CCN2C(=O)/C(=C\c3ccccc3OC)SC2=S)CC1,23.1µM*,20.5,4.2%,12.0%,23.1µM*
CC1=NN(C(=O)COc2cc(C)ccc2C(C)C)C(O)(c2ccccc2)C1 (stereo not drawn),5.8µM*,-22.5,u,u,25.9µM*
CCc1cc2c(COC(=O)c3cccc(NS(C)(=O)=O)c3)cc(=O)oc2cc1O,16.4µM*,-12.8,u,u,10.3µM*
CCOC(=O)CCn1nc(C)c2c(C)n(-c3ccccc3)nc2c1=O,3.5%,x,x,x,-6.7%
COc1ccc(OC)c(C2=NS(=O)(=O)N(C)C(C(=O)Nc3cccc(C(C)=O)c3)=C2)c1,20.6µM*,-0.9,-4.4%,-3.3%,u
O=C(NC[C@@H]1CCCN2CCCC[C@H]12)c1cnn(-c2nccc(-c3ccco3)n2)c1C1CC1,4.1%[9.04 µM],x,x,x,-3.6%
SMILES,DT40 TDP1 CPT,IL1B secr inh,HT1080-NT tox,HT1080 IDH1KD tx,TDP1 cell noCPT
Cc1ccccc1OCCSc1nnc(-c2ccc([N+](=O)[O-])cc2)o1,-25.5%,x,x,x,-16.6%
COc1ccc(CNC(=O)c2coc(=O)c3ccccc23)cc1,-12.9%,8.1,u,-24.4%,-14.0%
O=C(Nc1sc2c(c1C(=O)O)CCCCC2)c1ccco1,u,23.1,u,u,u
CCCOP(=O)(c1ccc(N(C)C)cc1)C(Nc1ccccc1)c1ccc(N(C)C)cc1 (stereo not drawn),8.2µM*,6.4,-0.9%,-1.4%,2.31µM*
Cc1c(C)c(C)c(CN2CCCC2)c(C)c1C,-4.5%,9.7,2.5%,-7.8%,-22.7%
CC(=O)c1cccc(NC(=O)c2cc3sc(Cl)cc3n2C)c1,-26.5%,x,x,x,u
CN(c1ccccc1)S(=O)(=O)c1ccc(NC(=O)c2ccccc2)cc1,-21.6%,u,1.8%,-3.1%,u
CC(C)C[C@@H](CNCC(=O)[C@H](CC(C)C)NC(=O)c1[nH]cnc1C(=O)N[C@@H](C)CN)NC(=O)c1nc[nH]c1C(=O)N[C@@H](CC(=O)O)C(=O)O,-15.5%,-55.2*,9.4%,-4.3%,-2.6%
CCN(CC)S(=O)(=O)c1ccc2c(c1)c(=O)c(C(=O)NCc1ccccc1Cl)cn2C,9.2µM*,x,x,x,7.31µM*
CC(=O)Nc1ccc(NC(=O)C2CCN(C(=O)c3cccs3)CC2)cc1,23.1µM*,u,6.2%,-10.3%,-11.3%
C=CCn1c(COc2ccccc2)nnc1SCC(=O)N/N=C/c1cc(Cl)ccc1O,u,46.7,u,-21.2%,u
Cc1c(NC(=O)C(C)OC(=O)C23CC4CC(CC(Br)(C4)C2)C3)c(=O)n(-c2ccccc2)n1C (stereo not drawn),-27.1%,36.2,10.9%,11.2%,3.0%
Cc1ccc(CN(C)S(=O)(=O)c2c(C)noc2/C=C/N(C)C)cc1,-13.5%,3.7,u,-19.1%,16.8%
C/C=C/c1ccc(OCCOc2cc(C=O)ccc2OC)c(OC)c1,u,-11.5,-22.3%,-12.6%,25.9µM*
S=C(NCc1cccs1)Nc1cc(Cl)cc(Cl)c1,u,-83.3*,u,u,u

# Screening results: PubChem, National Center for Advancing Translational Sciences (NCATS)
